# About 410 targets per protein were measured; listed, in parts, are those with the strongest signals and a random draw of the rest.
# B1: CFEM-CGl (Candida glabrata), Q6FRS0 (protein)
# chain: VLATPPACLLACVAQVSKQSSQCHTLNQVGCFCENENTAIKNCLDSICPNGNSDAAYTAFKNSCGDVGKAVASV
# Assays:
# Assay in all cases: glycan array binding signal (z-score within array); higher = stronger binding
# Conditions in all cases: glycan notation: IUPAC condensed, linker removed
# [1] = biological target: Fuc(a1-2)Gal(b1-3)GalNAc(a1-3)[Fuc(a1-2)]Gal(b1-4)Glc
# Summary of the method: (§1)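 Glycan array binding is given as a within-array Z-score, which can be read as non-binding when negative. The arrays, 3228 of them, came from the Consortium for Functional Glycomics database and were retained only where the protein sequence was available. Z-scores were averaged across arrays of the same protein sequence at different concentrations or buffers and across linkers.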
# [2] = biological target: Fuc(a1-2)Gal(b1-3)GlcNAc(b1-2)Man(a1-3)[Fuc(a1-2)Gal(b1-3)GlcNAc(b1-2)Man(a1-6)]Man(b1-4)GlcNAc(b1-4)[Fuc(a1-6)]GlcNAc
# Summary of the method: as §1
# [3] = biological target: Fuc(a1-2)Gal(b1-4)GlcNAc(b1-3)Gal(b1-4)GlcNAc
# Summary of the method: as §1
# [4] = biological target: Fuc(a1-2)Gal(b1-4)GlcNAc(b1-3)Gal(b1-4)GlcNAc(b1-2)Man(a1-3)[Fuc(a1-2)Gal(b1-4)GlcNAc(b1-3)Gal(b1-4)GlcNAc(b1-2)Man(a1-6)]Man(b1-4)GlcNAc(b1-4)GlcNAc
# Summary of the method: as §1
# [5] = biological target: Fuc(a1-2)Gal(b1-4)GlcNAc(b1-3)GalNAc
# Summary of the method: as §1
# [6] = biological target: Fuc(a1-2)Gal(b1-4)GlcNAc(b1-6)GalNAc
# Summary of the method: as §1
# [7] = biological target: Fuc(a1-2)Gal(b1-4)GlcNAc6S
# Summary of the method: as §1
# [8] = biological target: Fuc(a1-2)[GalNAc(a1-3)]Gal(b1-3)GalNAc(a1-3)[Fuc(a1-2)]Gal(b1-4)GlcNAc
# Summary of the method: as §1
# [9] = biological target: Fuc(a1-2)[GalNAc(a1-3)]Gal(b1-4)GlcNAc(b1-2)Man(a1-3)[Fuc(a1-2)[GalNAc(a1-3)]Gal(b1-4)GlcNAc(b1-2)Man(a1-6)]Man(b1-4)GlcNAc(b1-4)[Fuc(a1-6)]GlcNAc
# Summary of the method: as §1
# [10] = biological target: Fuc(a1-2)[GalNAc(a1-3)]Gal(b1-4)[Fuc(a1-3)]GlcNAc(b1-3)GalNAc
# Summary of the method: as §1
# [11] = biological target: Fuc(a1-3)[Gal(b1-4)]GlcNAc(b1-2)Man(a1-3)[Fuc(a1-3)[Gal(b1-4)]GlcNAc(b1-2)Man(a1-6)]Man(b1-4)GlcNAc(b1-4)[Fuc(a1-6)]GlcNAc
# Summary of the method: as §1
# [12] = biological target: Fuc(a1-3)[Gal(b1-4)]GlcNAc(b1-3)Gal(b1-3)[Fuc(a1-4)]GlcNAc
# Summary of the method: as §1
# [13] = biological target: Fuc(b1-3)GlcNAc
# Summary of the method: as §1
# [14] = biological target: Gal(a1-4)Gal(b1-4)Glc
# Summary of the method: as §1
# [15] = biological target: Gal(b1-3)Gal
# Summary of the method: as §1
# [16] = biological target: Gal(b1-3)Gal(b1-4)GlcNAc
# Summary of the method: as §1
# [17] = biological target: Gal(b1-3)GalNAc(a1-3)[Fuc(a1-2)]Gal(b1-4)Glc
# Summary of the method: as §1
# [18] = biological target: Gal(b1-3)GalNAc(b1-3)Gal
# Summary of the method: as §1
# [19] = biological target: Gal(b1-3)GalNAc(b1-4)Gal(b1-4)Glc
# Summary of the method: as §1
# [20] = biological target: Gal(b1-3)GlcNAc(b1-2)Man(a1-3)[Gal(b1-3)GlcNAc(b1-2)Man(a1-6)]Man(b1-4)GlcNAc(b1-4)GlcNAc
# Summary of the method: as §1
# [21] = biological target: Gal(b1-3)GlcNAc(b1-3)Gal(b1-4)[Fuc(a1-3)]GlcNAc
# Summary of the method: as §1
# [22] = biological target: Gal(b1-3)[Fuc(a1-4)]GlcNAc(b1-2)Man(a1-3)[Gal(b1-3)[Fuc(a1-4)]GlcNAc(b1-2)Man(a1-6)]Man(b1-4)GlcNAc(b1-4)[Fuc(a1-6)]GlcNAc
# Summary of the method: as §1
# [23] = biological target: Gal(b1-3)[Neu5Ac(a2-6)]GalNAc
# Summary of the method: as §1
# [24] = biological target: Gal(b1-4)GlcNAc(b1-3)Gal(b1-4)GlcNAc(b1-2)Man(a1-3)[Gal(b1-4)GlcNAc(b1-3)Gal(b1-4)GlcNAc(b1-2)Man(a1-6)]Man(b1-4)GlcNAc(b1-4)GlcNAc
# Summary of the method: as §1
# [25] = biological target: Gal(b1-4)GlcNAc(b1-3)Gal(b1-4)GlcNAc(b1-3)Gal(b1-4)GlcNAc(b1-3)Gal(b1-4)GlcNAc(b1-2)[Gal(b1-4)GlcNAc(b1-3)Gal(b1-4)GlcNAc(b1-3)Gal(b1-4)GlcNAc(b1-3)Gal(b1-4)GlcNAc(b1-6)]Man(a1-6)[Gal(b1-4)GlcNAc(b1-3)Gal(b1-4)GlcNAc(b1-3)Gal(b1-4)GlcNAc(b1-3)Gal(b1-4)GlcNAc(b1-2)Man(a1-3)]Man(b1-4)GlcNAc(b1-4)[Fuc(a1-6)]GlcNAc
# Summary of the method: as §1
# [26] = biological target: Gal(b1-4)GlcNAc(b1-3)Gal(b1-4)GlcNAc(b1-3)GalNAc
# Summary of the method: as §1
# [27] = biological target: Gal(b1-4)GlcNAc(b1-3)Gal(b1-4)[Fuc(a1-3)]GlcNAc(b1-3)Gal(b1-4)[Fuc(a1-3)]GlcNAc
# Summary of the method: as §1
# [28] = biological target: Gal(b1-4)GlcNAc(b1-3)[Gal(b1-4)GlcNAc(b1-6)]Gal(b1-4)GlcNAc
# Summary of the method: as §1
# [29] = biological target: Gal3S(b1-4)[Fuc(a1-3)]GlcNAc
# Summary of the method: as §1
# [30] = biological target: GlcA(b1-3)GlcNAc
# Summary of the method: as §1
# [31] = biological target: GlcNAc(a1-4)Gal(b1-4)GlcNAc(b1-3)Gal(b1-4)Glc
# Summary of the method: as §1
# [32] = biological target: GlcNAc(b1-2)[GlcNAc(b1-4)]Man(a1-3)[GlcNAc(b1-4)][GlcNAc(b1-2)[GlcNAc(b1-6)]Man(a1-6)]Man(b1-4)GlcNAc(b1-4)[Fuc(a1-6)]GlcNAc
# Summary of the method: as §1
# [33] = biological target: GlcNAc(b1-3)Gal(b1-4)GlcNAc(b1-3)Gal(b1-4)GlcNAc(b1-2)Man(a1-3)[GlcNAc(b1-3)Gal(b1-4)GlcNAc(b1-3)Gal(b1-4)GlcNAc(b1-2)Man(a1-6)]Man(b1-4)GlcNAc(b1-4)GlcNAc
# Summary of the method: as §1
# [34] = biological target: GlcNAc(b1-3)Gal(b1-4)GlcNAc(b1-3)Gal(b1-4)GlcNAc(b1-3)Gal(b1-4)GlcNAc(b1-3)Gal(b1-4)GlcNAc(b1-2)Man(a1-3)[GlcNAc(b1-3)Gal(b1-4)GlcNAc(b1-3)Gal(b1-4)GlcNAc(b1-3)Gal(b1-4)GlcNAc(b1-3)Gal(b1-4)GlcNAc(b1-2)Man(a1-6)]Man(b1-4)GlcNAc(b1-4)GlcNAc
# Summary of the method: as §1
# [35] = biological target: GlcNAc(b1-3)[GlcNAc(b1-6)]Gal(b1-4)GlcNAc
# Summary of the method: as §1
# [36] = biological target: GlcNAc(b1-4)GlcNAc(b1-4)GlcNAc(b1-4)GlcNAc(b1-4)GlcNAc(b1-4)GlcNAc
# Summary of the method: as §1
# [37] = biological target: Kdn(a2-3)Gal(b1-3)GlcNAc
# Summary of the method: as §1
# [38] = biological target: Man(a1-3)[Man(a1-6)]Man(a1-6)[Man(a1-3)]Man(b1-4)GlcNAc(b1-4)GlcNAc
# Summary of the method: as §1
# [39] = biological target: Neu5Ac(a2-3)Gal(b1-3)GalNAc(b1-4)[Neu5Ac(a2-8)Neu5Ac(a2-3)]Gal(b1-4)Glc
# Summary of the method: as §1
# [40] = biological target: Neu5Ac(a2-3)Gal(b1-3)GalNAc6S
# Summary of the method: as §1
# [41] = biological target: Neu5Ac(a2-3)Gal(b1-3)GlcNAc(b1-3)Gal(b1-4)GlcNAc
# Summary of the method: as §1
# [42] = biological target: Neu5Ac(a2-3)Gal(b1-3)[Fuc(a1-4)]GlcNAc
# Summary of the method: as §1
# [43] = biological target: Neu5Ac(a2-3)Gal(b1-4)GlcNAc(b1-2)Man(a1-3)[Neu5Ac(a2-3)Gal(b1-4)GlcNAc(b1-2)Man(a1-6)]Man(b1-4)GlcNAc(b1-4)GlcNAc
# Summary of the method: as §1
# [44] = biological target: Neu5Ac(a2-3)Gal(b1-4)GlcNAc6S
# Summary of the method: as §1
# [45] = biological target: Neu5Ac(a2-3)Gal(b1-4)[Fuc(a1-3)]GlcNAc(b1-3)Gal
# Summary of the method: as §1
# [46] = biological target: Neu5Ac(a2-3)Gal(b1-4)[Fuc(a1-3)]GlcNAc(b1-3)GalNAc
# Summary of the method: as §1
# [47] = biological target: Neu5Ac(a2-3)Gal(b1-4)[Fuc(a1-3)]GlcNAc(b1-6)[Gal(b1-3)]GalNAc
# Summary of the method: as §1
# [48] = biological target: Neu5Ac(a2-3)GalNAc(b1-4)GlcNAc
# Summary of the method: as §1
# [49] = biological target: Neu5Ac(a2-3)[Neu5Ac(a2-6)]GalNAc
# Summary of the method: as §1
# [50] = biological target: Neu5Ac(a2-6)Gal(b1-3)GlcNAc(b1-3)[Gal(b1-4)GlcNAc(b1-6)]Gal(b1-4)Glc
# Summary of the method: as §1
# [51] = biological target: Neu5Ac(a2-6)Gal(b1-4)GlcNAc(b1-3)Gal(b1-4)GlcNAc(b1-3)Gal(b1-4)GlcNAc(b1-2)Man(a1-3)[Neu5Ac(a2-6)Gal(b1-4)GlcNAc(b1-3)Gal(b1-4)GlcNAc(b1-3)Gal(b1-4)GlcNAc(b1-2)Man(a1-6)]GalNAc
# Summary of the method: as §1
# [52] = biological target: Neu5Ac(b2-6)GalNAc
# Summary of the method: as §1
# [53] = biological target: Neu5Ac9Ac(a2-3)Gal(b1-4)GlcNAc
# Summary of the method: as §1
# [54] = biological target: Neu5Gc(a2-3)Gal(b1-4)GlcNAc
# Summary of the method: as §1
binder,measurement,setting,value
B1,glycan array binding signal (z-score),[1],-0.334
same,glycan array binding signal (z-score),[2],-0.163
same,glycan array binding signal (z-score),[3],-0.233
same,glycan array binding signal (z-score),[4],-0.168
same,glycan array binding signal (z-score),[5],8.8
same,glycan array binding signal (z-score),[6],0.206
same,glycan array binding signal (z-score),[7],-0.397
same,glycan array binding signal (z-score),[8],-0.609
same,glycan array binding signal (z-score),[9],-0.183
same,glycan array binding signal (z-score),[10],4.55
same,glycan array binding signal (z-score),[11],-0.347
same,glycan array binding signal (z-score),[12],-0.484
same,glycan array binding signal (z-score),[13],-0.346
same,glycan array binding signal (z-score),[14],-0.153
same,glycan array binding signal (z-score),[15],3.15
same,glycan array binding signal (z-score),[16],2.81
same,glycan array binding signal (z-score),[17],0.176
same,glycan array binding signal (z-score),[18],6.73
same,glycan array binding signal (z-score),[19],9.88
same,glycan array binding signal (z-score),[20],-0.248
same,glycan array binding signal (z-score),[21],-0.497
same,glycan array binding signal (z-score),[22],-0.165
same,glycan array binding signal (z-score),[23],2.93
same,glycan array binding signal (z-score),[24],4.99
same,glycan array binding signal (z-score),[25],0.09
same,glycan array binding signal (z-score),[26],0.84
same,glycan array binding signal (z-score),[27],-0.249
same,glycan array binding signal (z-score),[28],-0.249
same,glycan array binding signal (z-score),[29],-0.353
same,glycan array binding signal (z-score),[30],-0.457
same,glycan array binding signal (z-score),[31],-0.384
same,glycan array binding signal (z-score),[32],-0.628
same,glycan array binding signal (z-score),[33],3.84
same,glycan array binding signal (z-score),[34],-0.264
same,glycan array binding signal (z-score),[35],-0.258
same,glycan array binding signal (z-score),[36],0.197
same,glycan array binding signal (z-score),[37],-0.288
same,glycan array binding signal (z-score),[38],-0.003
same,glycan array binding signal (z-score),[39],-0.372
same,glycan array binding signal (z-score),[40],0.752
same,glycan array binding signal (z-score),[41],-0.343
same,glycan array binding signal (z-score),[42],-0.12
same,glycan array binding signal (z-score),[43],-0.517
same,glycan array binding signal (z-score),[44],-0.111
same,glycan array binding signal (z-score),[45],-0.311
same,glycan array binding signal (z-score),[46],3.44
same,glycan array binding signal (z-score),[47],0.977
same,glycan array binding signal (z-score),[48],-0.449
same,glycan array binding signal (z-score),[49],-0.425
same,glycan array binding signal (z-score),[50],-0.355
same,glycan array binding signal (z-score),[51],4.31
same,glycan array binding signal (z-score),[52],0.161
same,glycan array binding signal (z-score),[53],-0.485
same,glycan array binding signal (z-score),[54],-0.194
